For 40 compounds, growth results are on record in PubChem BioAssay (NCI).

Each structure is given as a SMILES string. This is part of a sample that, as a whole, favours compounds with a hit. Of some 83,000 tested, about 20% had one in any assay.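 Plates (96-well) were seeded with cells, treated with compound at one concentration, and incubated for 48 hours before percent growth was determined.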 A number with no mark means an inactive call. Active and inactive are the calls of the source.

The test system of the assay is SNB-19 CNS. Briefly: NCI-60 one-dose screen, 48 h (100 = growth as untreated, 0 = no growth, -100 = all killed). As to conditions: 10 µM unless noted. As to the method: Growth inhibition of the SNB-19 human tumor cell line is measured as a screen for anti-cancer activity. Cells are grown in 96 well plates and exposed to the test compound for 48 hours. Compounds are tested at a single concentration, which is 10^-5 M for most compounds. The reported endpoint is percent growth (GI% or GIPRCNT), where numbers from 0 - 100% represent growth inhibition, and numbers from -100% - 0 represent cell death. For example, a value of 40 represents 60% growth inhibition. A value of 0 means no net growth occurred over the course of the experiment. A value of -40 indicates 40% of cells at the beginning of the experiment died by the end of the experiment. A value of -100 means all cells are dead at the end of the experiment.
NCI-60 Human Tumor Cell Lines Screen was performed using the standard one-dose NCI protocol, which is described in more detail at https://dtp.cancer.gov/discovery_development/nci-60/default.htm.
Compounds with GIPRCNT values below 10 were considered active. Activity score was based on GIPRCNT using the following formula: […]
Score is 0 for GIPRCNT values of 100 or above, 50 for GIPRCNT values of 0, and 100 for GIPRCNT values of -100.
For the compound `O=C1CCC(N2C(=O)c3cccc(NCCOCCOCCNC(=O)c4cc5c(o4)C(=O)c4ccccc4C5=O)c3C2=O)C(=O)N1` (stereo not given), the growth was -24.3% (active). Consider `COc1c(Cl)ccc2c(-c3nc4cc(Cl)c(F)cc4s3)cc(=O)oc12`, for which the growth was 96%. Under `c1ccc(-c2n(Cc3ccc4ccccc4c3)c3ccccc3[n+]2Cc2ccc3ccccc3c2)cc1` stands -16.4% (active); under `COc1nc2c(cc1S(=O)(=O)c1ccccc1)CCc1c-2cnn1-c1ccccc1`, 89.3%.

As for `O=C(Nc1ccccc1)Oc1cccc2cccnc12`, the growth is 99.3%. The figure for `CCCCOC(=O)C1OC(Oc2ccc3c(C)cc(=O)oc3c2)[C@@H](OC(C)=O)C(OC(C)=O)C1OC(C)=O` (stereo not given in full) is 99.1%; for `Oc1cccc(Nc2nc(-c3ccccn3)cs2)c1` it is 98.8%; for `Fc1c[c-]c(-c2ccccn2)c(F)c1.Fc1c[c-]c(-c2ccccn2)c(F)c1.[Cl][Pt+].[Cl][Pt+].c1ccc([PH+](C[PH+](c2ccccc2)c2ccccc2)c2ccccc2)cc1` it is 17.8%. Under `COC(=O)[C@@]12CC[C@@H](C)[C@]3(C[C@@H](c4ccoc4)OC3=O)[C@H]1CC[C@@H]1O[C@@]12C` stands 102%; under `CCOC(=O)c1c(Cl)c2c(n1Cc1cc(OC)cc(OC)c1)-c1oncc1CCC2`, 55.8%; under `COc1cc(C(=O)/C=C/c2c(-c3cccs3)nc3sccn23)cc(OC)c1OC`, 14.4%. Under `COc1ccc(NC(=O)COc2ccccc2)c(C(N)=O)c1` stands 53.4%; under `COC(=O)/C=C1/CCC2C3CCC4=CC(=O)C(Br)CC4(C)C3C(=O)CC12C` (stereo not given), 78.9%.

On to `COc1cccc2c(=O)c3c(sc12)c(NCCN(C)C)nc1ccccc13`, for which the growth is 36.6%.

Consider `Cc1ccc(-c2c3c(N)c4c(nc3nc3c2c(C)nn3-c2ccccc2)CCCC4)cc1`, for which the growth was 108%.

As for `CN1CCc2cccc3c2C1Cc1ccc(O)c(O)c1-3` (stereo not given), the growth is 111%.

For `O=C(c1cnn2c1NC(c1ccc(F)cc1)C2)N1CCCCC1` (stereo not given), the growth is 100%. For the compound `Cc1nc2cc(Nc3nc(Nc4ccc(F)cc4)nc(N4CCN(C)CC4)n3)ccc2n1Cc1ccccc1`, the growth was 44.2%.

On to `COc1cc(/C=C2\C(=O)N(c3c(Cl)cccc3Cl)c3ccccc32)cc(OC)c1O`, for which the growth is 52.4%.

As to `Cc1nc(-c2ccccc2)cc2c(O)c(C(=O)N/N=C/Cc3ccccc3)[nH]c(=O)c12`, the growth is 110%.

With `C=C(C)COC(=O)c1ccccc1C(=O)OCC1(C)CO1` (stereo not given), the growth was 101%. Consider `O=c1oc2ccccc2cc1-c1csc(N=Nc2c(O)[nH]c3ccc(Br)cc23)n1`, for which the growth was 95.8%. Under `O=C(CC(O)c1ccccc1)Nc1ccccn1` (stereo not given) stands 92.1%.

As to `O=C(CCc1nnc2sc(-c3ccccc3)nn12)c1nc2ccccc2[nH]1`, the growth was 104%. Turning to `COc1ccc(-c2c3c(N)c4c(nc3nc3c2c(C)nn3-c2ccccc2)CCCCC4)cc1`, the growth is 93.7%. As to `CSC1=CC(=O)c2ccccc2C1=O`, the growth is 94.2%. The figure for `ONc1nc(NO)c2[nH]cnc2n1` is 112%. The figure for `COC(=O)CCC(=O)c1ccccc1` is 102%; for `O=C1NC(=O)C2(CCCC2C(=O)O)N1` (stereo not given) it is 106%; for `O=C1C=CC(=O)N1CCCCCCCCCCN1C(=O)C=CC1=O` it is 108%. On to `O=C(O)c1ccccc1Oc1cc(-c2ccco2)nc(OCCBr)n1`, for which the growth is 98.6%. As for `CCCCCCCC/C=C\CCCCCCCCOc1cccc(CC(=O)NCC[N+]2(C)CCOCC2)c1`, the growth is 72.3%. `COc1ccc(OC2=C(C#N)C(=N)N3c4ccccc4Sc4ccccc4C3N2)cc1` (stereo not given): the growth was 97.8%. Regarding `Fc1ccccc1Nc1ccc2nnc(-c3ccncc3)n2n1`, the growth was 100%.

As to `COc1ccc(C(=O)C2=CC(=O)C(=O)C2)cc1OC`, the growth is 105%. The figure for `FC(F)(F)c1cc(CNc2nc(Cl)ncc2Br)cc(C(F)(F)F)c1` is 107%. Under `COc1cc(/C=N/NC(=O)c2cnn3c2NC(c2ccccc2)C3)ccc1OC1CCCC1` (stereo not given) stands 39.1%. As for `Nc1cc2[nH]c(=O)c3ccccc3c2cc1Br`, the growth was 93.6%. With `Cc1ccc(C2SCC(=O)N2NC(=O)c2[nH]c3ccc(F)cc3c2-c2ccccc2)cc1` (stereo not given), the growth was 88.5%. Consider `Cc1ccc2nc(NC(=O)CSC(=S)N3CCN(Cc4ccccc4)CC3)sc2c1`, for which the growth is -22.2% (active).
